From PubChem
Hits are enriched below; roughly 6.5% of the tested compounds scored in any of these assays.
A340 absorber – compound light absorbance at 340 nm, profiling panel, artefact control, biochemical, MLSMR library, data from PS, PMK, MK assays | 65,000 tested, under 10 active | compound absorbance at 340 nm, fold over control | fold change at 10 µM;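 active means at 10 µM dose, initial 340 nm absorbance at least 2 fold that of control wells; inactive means change under 2 fold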;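 further: initial absorbance extrapolated from kinetic A340 decline of NADH oxidation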
MK inhibit – S. pneumoniae MK inhibitors, primary screen, biochemical, PK/LDH-coupled NADH absorbance | actives 0.48% (n = 65,000) | inhibition, % at 10 µM | mevalonate kinase [Streptococcus pneumoniae D39] | purified MK, PK/LDH-coupled NADH absorbance 340 nm | AID 555, 2006;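 active means ranked among the strongest by inhibition in the single 10 µM screen, a fixed top-ranked set picked for dose follow-up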
Spn DPM-DC inh – S. pneumoniae DPM-DC inhibitors, primary screen, biochemical, PK/LDH-coupled NADH fluorescence. purified DPM-DC. calls only at 10 µM. actives 0.49% (n = 65,000). AID 556, 2006;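 active means the 320 compounds with the highest percent inhibition in the single-dose primary screen, excluding strongly autofluorescent ones, cut at about 32% in these data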;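 further: kinetic rate of NADH fluorescence loss reporting ADP formed by the decarboxylase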
PMK inhibit – S. pneumoniae PMK inhibitors, primary screen, biochemical, mevalonate pathway, pilot trial included; purified PMK, PK/LDH-coupled NADH absorbance 340 nm; actives 0.49% (n = 65,000); inhibition, % at 10 µM; AID 539, 2006;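 active means top-ranked compounds by inhibition in the single 10 µM screen, taking a fixed number of the strongest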
NADH enzymes – inhibitors of PK/LDH coupling enzymes, profiling panel, artefact control, biochemical, MLSMR library. coupled PK/LDH NADH assays, four targets. IC50, µM (titrated, usually from 10 µM). actives 0.02% (n = 65,000). AID 774, 2007;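 active means single-dose screening hits from any of four coupled enzyme assays that gave an IC50 when retested across doses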;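 further: the DPM-DC format reads NADH fluorescence rather than 340 nm absorbance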
Autofluor 339 – intrinsic fluorescence of library compounds, ex339/em460 – biochemical, MLSMR library, data from DPM-DC assay, artefact control, profiling panel | fluorescence fold increase at 10 µM | actives 5.5% (n = 65,000) | compound autofluorescence, ex339/em460 nm, NADH buffer; hits give high values; 1 = no-compound wells, NADH background;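 active means at 10 µM, mean starting fluorescence two-fold or more over control wells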;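 further: signal is the first read of a kinetic run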
Hits are given with their value; - = inactive; . = no result given; + = active, no number.

SMILES	A340 absorber	MK inhibit	Spn DPM-DC inh	PMK inhibit	NADH enzymes	Autofluor 339
Nc1c(C(=O)NCCN2CCOCC2)c2nc3ccccc3nc2n1CCc1ccccc1F	-	-	.	-	-	3.91
O=c1oc2c(CN3CCOCC3)c(O)ccc2c2c1CCC2	-	-	.	-	-	3.6
COc1ccccc1CN(Cc1cc2cc(C)ccc2[nH]c1=O)Cc1nnnn1CC1CCCO1 (stereo unspecified)	-	-	-	-	-	-
CCOC(=O)c1c(NC(=O)c2noc3c2CCCC3)sc2c1CCCC2	-	-	-	-	-	-
Cc1c2c(nc3c(C(=O)NC4CCCCC4C)cnn13)CCCC2 (stereo unspecified)	-	-	.	29.0	-	4.42
CCc1cccc(NC(=O)CN(C)S(=O)(=O)c2cnc[nH]2)c1	-	-	-	-	-	-
COc1cccc(CNC(=O)C2CCN(c3cnccn3)CC2)c1	-	-	-	-	-	-
Cc1ccc(C(=O)c2cc3c(cc2N)OCCO3)cc1	-	-	-	27.0	-	-
Oc1cc2ccccc2cc1-c1n[nH]c(=S)o1	-	-	-	-	-	3
CSc1nnc(-c2ccc(O)cc2)n1C	-	-	-	-	-	-
c1nc(N2CCNCC2)c2sc3nc(N4CCOCC4)c4c(c3c2n1)CCC4	-	-	.	-	-	2.1
CCOc1ccc2nc(NCCNC(=O)Nc3ccccc3)c(C#N)cc2c1	-	-	-	-	-	-
CS(=O)(=O)N1CCCC(C(=O)NCc2ccccn2)C1 (stereo unspecified)	-	-	-	29.0	-	-
N#CC(C(=O)NC1CC1)c1nc2ccccc2nc1N1CCCC1 (stereo unspecified)	-	-	-	-	-	-
CCn1c(-c2ccc3[nH]c(C)c(C)c3c2)n[nH]c1=S	-	-	-	-	-	-
O=C(Cn1c(N2CCN(c3ccccc3)CC2)nc2ccccc21)c1ccccc1	-	-	-	-	-	-
CCCCC(=O)Nc1ccc2oc(-c3cccnc3)nc2c1	-	-	.	-	-	3.9
COc1ccc(-c2ccc(CCC(=O)O)n2C(C)C)cc1	-	-	-	-	-	2
O=c1cc(Cn2ccnc2)c2cc3c(cc2o1)CCC3	-	-	-	-	-	2.21
O=C(NCC1CCS(=O)(=O)C1)NCC1CCS(=O)(=O)C1 (stereo unspecified)	-	-	-	-	-	-
CN(C)C=Nc1ncc2c3ccccc3n(Cc3ccccc3)c2c1C#N	-	-	.	-	-	3
COc1cc(CNCc2ccc(OC)c(OC)c2OC)cc(OC)c1	-	51.0	-	-	-	-
CCc1cc(=O)oc2cc(C)c(CN3CCCC3)c(O)c12	-	-	-	-	-	-
CC1(C)CC(=O)c2cc(OCC(=O)O)ccc2O1	-	-	.	-	-	4.85
Cc1cc(C)c2c(c1)-c1cc(C)nn1C(c1ccc3c(c1)OCO3)N2 (stereo unspecified)	-	-	-	-	-	2.7
SMILES	A340 absorber	MK inhibit	Spn DPM-DC inh	PMK inhibit	NADH enzymes	Autofluor 339
COC(=O)CSc1nc(-c2cccs2)ccc1C#N	-	-	.	-	-	2.3
CC(/C=C/c1ccccc1)NC(N)=O (stereo unspecified)	-	-	-	-	-	-
Nc1c(C(=O)Nc2ccccc2)sc2nc(-c3ccco3)ccc12	-	-	.	-	-	3.74
Cc1ccc2c(c1)-c1cc(C)nn1C(c1ccc3c(c1)OCO3)N2 (stereo unspecified)	-	-	-	-	-	-
CCOc1ccccc1-c1nc(C(N)=O)c2[nH]c(=O)n(-c3ccccc3)c2n1	-	-	-	-	-	2.95
Nc1c(S(=O)(=O)c2cccc(Cl)c2)c2nc3ccccc3nc2n1CCN1CCOCC1	-	-	.	-	-	3.9
Cc1sc2nc(SCC(=O)NCc3ccco3)n(CCc3ccccc3)c(=O)c2c1C	-	-	-	-	-	-
COCCn1c(SCc2ccc(C(=O)OC)o2)nnc1-c1c[nH]c2ccccc12	-	-	-	-	-	-
